Epigenetic reg: regulators of epigenetic silencing causing reporter derepression in mouse cells; murine LDR cells, GFP reporter derepression, 30 h; Potency, µM (titrated, usually from 53.9 µM), for inactives: top-dose GFP activation, usual class: activators; 280,000 compounds, 0.2% hits; note: % of control where 0% means no effect; nearly all actives have a fitted effect of over 60% in size
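GFP-positive cell count by laser-scanning cytometry (objects 20–120 um) after 30 h, 37 C compound exposure of murine LDR cells; reporter is CMV-GFP integrated at a silenced locus, inducible by HDAC or DNMT inhibitors.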
HTT ATP protect: cytoprotection in Huntington HTT-Q103 PC12 cell model | PC12 HTT-Q103 induced, cytoprotection, ATP luminescence, 40 h | Potency, µM (top dose mostly 56.4 µM), inactives show cytoprotection (ATP increase), actives largely listed as activators | 230,000 compounds, 0.14% hits | AID 1471; note: % of control where 0% means no effect; nearly all actives have a fitted effect of over 45% in size
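PC12 cells stably carrying ecdysone-inducible Htt exon 1 (Q103)–GFP were induced with 100 nM tebufenozide (final) alongside library compounds in a dose series. Cytoprotection was scored as retained ATP by ATPlite luminescence.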
PINK1 expr mod: changes PINK1 expression. 410,000 compounds, 0.2% hits. Potency, µM (series often up to 76.6 µM), for inactives: at the highest dose activation (PINK1 increase), actives largely listed as activators. PINK1 immunofluorescence, high-content cytometry, 24 h; active = well fitted activation curve with a large enough effect; inconclusive = small, poorly fitted or top-dose-only effect; cell line not stated here; note: % of control where 0% means no effect; nearly all actives have a fitted effect of over 65% in size
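Decision-based qHTS: stable cells, 24 h exposure to five compound concentrations, CCCP as control. Fixed cells stained for PINK1 plus nuclear, mitochondrial and cell markers, cytometer read.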
HttQ103 aggreg: mutant huntingtin aggregation inhibition; Potency, µM (series often up to 46.1 µM), for the others: at the highest dose activity change, negative = inhibition, actives largely listed as inhibitors; 220,000 compounds, 1.1% hits; PC12 HttQ103-GFP aggregates, Acumen cytometry, 40 h; note: % is set by controls: 0 for no effect and ±100 for the full control effect; nearly all actives have a fitted effect of over 60% in size
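PC12 cells stably carrying ecdysone-inducible HTT exon 1 Q103–GFP were induced with tebufenozide (100 nM final) and treated with library compounds in titration. GFP aggregates in lysates were counted by laser scanning cytometry.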
Numbers without * were called inactive; ? = inconclusive; · = no result shown; [ ] = dose if it differs, or a comment. The sample as a whole holds a higher share of hits than the screen did. Unless noted, calls come from the whole dose curve; as a rule, active = well fitted curve in the direction sought with a large enough effect; inconclusive = small, poorly fitted or top-dose-only effect, or another doubt; inactive = no such curve, though single readings can be large; an effect the other way counts as inactive or inconclusive. Potency is the fitted concentration of half-maximal effect.

SMILES	Epigenetic reg	HTT ATP protect	PINK1 expr mod	HttQ103 aggreg
Nc1c(Cl)ncnc1NCc1cccnc1	·	·	3%	·
S=C1Nc2ccccc2CS1	·	·	0%	·
CC(C)NS(=O)(=O)c1ccc(CCC(=O)NCc2ccccn2)cc1	·	·	-1%	·
O=[N+]([O-])c1ccc(C2=NN(c3ccccc3)C(c3ccco3)C2)cc1 (centres undefined)	2µM*	0%[10 µM]	?	30%[9.22 µM]
CC[n+]1c(/C=C(\C)SC)sc2ccccc21	-1%	-16%	4%[38.3 µM]	-30%
O=S(=O)(Nc1ccc(Cc2ccncc2)cc1)c1ccc(Cl)c(Cl)c1	-1%	-60%	-5%[38.3 µM]	11µM*
COc1ccc(-c2nc(N3CCN(S(=O)(=O)c4ccc(F)cc4)CC3)c3ccccc3n2)cc1	·	·	0%	·
O=C(N/N=C/c1ccccc1Cl)c1n[nH]c2c1CCCC2	5%	-13%[10 µM]	0%	13µM*
CN1CCN(S(=O)(=O)c2ccc(Sc3nnnn3-c3ccccc3)c([N+](=O)[O-])c2)CC1	-3%	8%[10 µM]	-1%	11µM*
CO/N=C/c1ccc(N2CCN(C(=O)c3ccc(F)cc3)CC2)c([N+](=O)[O-])c1	0%	8%[10 µM]	5%[38.3 µM]	13µM*
Cc1ccccc1NC(=O)CN1C(=O)NC(C)(CCc2ccccc2)C1=O (centres undefined)	0%	-9%[10 µM]	1%	3%
C/C(=C\C(=O)c1ccccc1)Nc1ccc(N2CCOCC2)cc1	0%	-13%	1%	-15%
Cc1cc(C)nc(NN=C(c2ccccc2)c2ccccc2)n1	3%	22%[10 µM]	2%	18µM*
COc1ccc(N(CC(=O)N/N=C(\C)c2ccc(C)cc2)S(=O)(=O)c2ccccc2)cc1	·	·	10%	·
O=C(CCn1cnc2onc(-c3ccc(F)cc3)c2c1=O)N1CCN(c2ccc(F)cc2)CC1	5%	·	4%	·
CC1CCN(c2ccccc2N)CC1	1%	4%[0.074 µM]	·	-12%
O=S(=O)(c1ccc(N2CCN(c3ccc(F)cc3)CC2)cc1)N1CCCC1	1%	-22%	18%[38.3 µM]	10%
COc1ccc(Cl)cc1N(C)C(=O)CCc1nc(-c2ccc(C)cc2)no1	0%	-38%	22%	?
C=CCc1cccc(/C=C/c2cc(=O)c3ccccc3[nH]2)c1O	4%	-88%[10 µM]	?	3.2µM*
Fc1ccc(NC(=S)NNc2ncc(C(F)(F)F)cc2Cl)c(F)c1	0%	-96%	10µM*	7.9µM*
CC1(C)CC(=O)c2sc(NS(=O)(=O)c3ccc([N+](=O)[O-])cc3)nc2C1	·	·	2%	·
COc1cc(/C=C(\CC(=O)O)c2nc3ccccc3s2)ccc1OCC(=O)Nc1ccccc1F	·	·	1%	·
N#C/C(=C\c1ccc(N2CCOCC2)o1)c1nc2ccccc2[nH]1	13µM*	-60%	14µM*	-31%
COc1ccc(-c2n(Cc3ccccc3)c3ccccc3[n+]2Cc2ccccc2)cc1	0%	·	11µM*	·
CC(=O)c1ccc(S(=O)(=O)NC2CC(=O)N(c3ccc(C)cc3)C2)cc1 (centres undefined)	·	·	1%	·
SMILES	Epigenetic reg	HTT ATP protect	PINK1 expr mod	HttQ103 aggreg
CCCC[n+]1c(/C=C/c2ccc(N(C)C)cc2)sc2ccccc21	·	·	5µM*	·
COCCn1c(N2CCN(c3ccccc3)CC2)nc2c1c(=O)n(C)c(=O)n2C	1%	2µM*	0%	19%[9.22 µM]
O=C(Nc1nc(-c2cccc([N+](=O)[O-])c2)cs1)C(c1ccccc1)c1ccccc1	6%	4%[10 µM]	2%	16µM*
COc1ccc(N2CC(O)=C(c3nc4ccccc4s3)C2=N)cc1	-1%	-6%	11µM*	6%
O=C(CCCN1CCN(c2ccccc2)CC1)c1ccc(F)cc1	·	·	0%	·
CCCCCn1c(=O)[nH]c2cc(C(=O)N3CCN(Cc4ccc5c(c4)OCO5)CC3)ccc2c1=O	-5%	-14%	2%	8.9µM*
COc1ccc(C2=NCCn3nc4cc(C(F)(F)F)ccc4c32)cc1	·	·	10%	·
Cc1ccc(C(=O)Nc2nc(-c3ccccn3)cs2)s1	·	·	-1%	·
CC[n+]1c(/C=C2\Sc3ccccc3N2C)ccc2cccc(C)c21	?	-88%[10 µM]	0%	1µM*
O=C(/C=C/c1ccc([N+](=O)[O-])cc1)OCC(=O)N1CCCCCC1	·	·	3%	·
COc1ccccc1-[n+]1c(C)cc(/C=C2\Sc3ccccc3N2C)cc1C	7.9µM*	-80%[10 µM]	4%	0.89µM*
Cc1cc(C)n2nc(SCc3nnc(SCc4ccccc4C)s3)nc2n1	0%	18%[10 µM]	·	13µM*
O=C(Nc1ccc(Cl)cc1)Nc1nnc(CSCc2ccccc2Cl)s1	0%	18%[10 µM]	40µM*	?
Cc1cc(C)c(C(N)=O)c(NCCc2ccccc2)n1	10%	-1%	-1%[38.3 µM]	6%
C=C(C)c1ccc(C(C)(C)NC(=O)N(Cc2ccccc2)Cc2ccco2)cc1	1%	-6%[10 µM]	11µM*	10%
Cc1cc(N/N=C/c2ccc([N+](=O)[O-])o2)nc2ccccc12	6.3µM*	12%	?	?
Nc1ncnc2c1ncn2[C@@H]1O[C@H](CNC(=O)[C@@H](N)Cc2ccccc2)[C@@H](O)[C@H]1O	·	·	0%	·
Oc1ccc(CNc2ccccc2F)c2cccnc12	12%	-51%	28µM*	?
Cc1ccccc1-n1c(SC(C)C(N)=O)nnc1-c1cccnc1 (centres undefined)	-1%	-15%	10µM*	2%
CCOC(=O)c1cc2c(=O)n3ccccc3nc2n(Cc2ccco2)c1=NC(=O)c1cccc(Br)c1	-1%	·	17%	·
COc1ccc2cc3c(N)nn(C(=O)c4ccccc4Cl)c3nc2c1	0%	0%[10 µM]	-1%	0.35µM*
COc1ccccc1CC(=O)Nc1ccc([N+](=O)[O-])cc1O	0%	-6%[10 µM]	40µM*	-4%[9.22 µM]
O=C(C[n+]1cc(Br)cc2ccccc21)c1ccc(Cl)cc1	·	·	14µM*	·
COc1ccc(C(=O)C(CN2CCOCC2)c2ccccc2)cc1F (centres undefined)	?	3.2µM*	-3%	·
Cc1nc2ccccc2cc1OCc1ccccc1	1%	-23%	-2%	13µM*
COC(=O)CN(C)C(=O)CC1C(=O)NCCN1CC(C)(C)C (centres undefined)	1%	1.1µM*	-1%	?
CC(=S)/C=C1\Sc2ccccc2N1C	0%	-21%	4%[38.3 µM]	-19%
COc1ccc(-c2cc(C(=O)N(C)Cc3ccccc3F)c3ccccc3n2)cc1OC	·	·	-2%	·
Cc1occc1C(=O)NNC(=O)CN1C(=O)NC2(CCCCC2)C1=O	·	·	1%	·
O=C(NCCN1CCOCC1)c1ccc([N+](=O)[O-])cc1[N+](=O)[O-]	-1%	7%	-1%	3%

Screening data from PubChem.
